# In ChEMBL document CHEMBL1961873, “Compounds: GSK PKIS; Assays: Nanosyn kinase panel” (2012):
# Legend:
# [1] = biological target: Protein kinase C gamma type (Homo sapiens) (UniProt P05129); conditions: at 1 µM;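 note: each value is an averaged percent inhibition of the enzyme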
# [2] = biological target: T1, Protein kinase C iota type (Homo sapiens) (UniProt P41743); conditions: at 0.1 µM
# T1 sequence (whole entry): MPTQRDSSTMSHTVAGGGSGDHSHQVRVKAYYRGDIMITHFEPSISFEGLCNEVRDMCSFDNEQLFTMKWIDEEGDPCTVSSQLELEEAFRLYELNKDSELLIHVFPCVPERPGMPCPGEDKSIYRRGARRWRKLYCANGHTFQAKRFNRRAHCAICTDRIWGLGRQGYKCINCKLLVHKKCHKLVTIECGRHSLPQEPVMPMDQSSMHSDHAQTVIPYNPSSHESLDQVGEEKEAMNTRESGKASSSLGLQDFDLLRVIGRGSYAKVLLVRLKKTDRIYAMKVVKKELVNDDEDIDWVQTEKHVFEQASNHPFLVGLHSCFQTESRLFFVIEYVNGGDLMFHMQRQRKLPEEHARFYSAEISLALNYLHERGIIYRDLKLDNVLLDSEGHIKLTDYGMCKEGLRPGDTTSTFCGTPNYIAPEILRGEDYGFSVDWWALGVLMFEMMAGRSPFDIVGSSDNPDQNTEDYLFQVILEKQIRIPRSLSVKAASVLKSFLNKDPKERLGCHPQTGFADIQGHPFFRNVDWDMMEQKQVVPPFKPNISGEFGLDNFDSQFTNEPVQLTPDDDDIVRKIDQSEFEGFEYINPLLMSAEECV
# [3] = biological target: T1, Protein kinase C iota type (Homo sapiens); conditions: at 1 µM
# [4] = biological target: Protein kinase C theta type (Homo sapiens) (UniProt Q04759); conditions: at 0.1 µM
# [5] = biological target: Protein kinase C theta type (Homo sapiens) (UniProt Q04759); conditions: at 1 µM
# [6] = biological target: Protein kinase C beta type (Homo sapiens) (UniProt P05771); conditions: at 0.1 µM
# [7] = biological target: Protein kinase C beta type (Homo sapiens) (UniProt P05771); conditions: at 1 µM
# [8] = biological target: T2, Serine/threonine-protein kinase D1 (Homo sapiens) (UniProt Q15139); conditions: at 0.1 µM
# T2 sequence (whole entry): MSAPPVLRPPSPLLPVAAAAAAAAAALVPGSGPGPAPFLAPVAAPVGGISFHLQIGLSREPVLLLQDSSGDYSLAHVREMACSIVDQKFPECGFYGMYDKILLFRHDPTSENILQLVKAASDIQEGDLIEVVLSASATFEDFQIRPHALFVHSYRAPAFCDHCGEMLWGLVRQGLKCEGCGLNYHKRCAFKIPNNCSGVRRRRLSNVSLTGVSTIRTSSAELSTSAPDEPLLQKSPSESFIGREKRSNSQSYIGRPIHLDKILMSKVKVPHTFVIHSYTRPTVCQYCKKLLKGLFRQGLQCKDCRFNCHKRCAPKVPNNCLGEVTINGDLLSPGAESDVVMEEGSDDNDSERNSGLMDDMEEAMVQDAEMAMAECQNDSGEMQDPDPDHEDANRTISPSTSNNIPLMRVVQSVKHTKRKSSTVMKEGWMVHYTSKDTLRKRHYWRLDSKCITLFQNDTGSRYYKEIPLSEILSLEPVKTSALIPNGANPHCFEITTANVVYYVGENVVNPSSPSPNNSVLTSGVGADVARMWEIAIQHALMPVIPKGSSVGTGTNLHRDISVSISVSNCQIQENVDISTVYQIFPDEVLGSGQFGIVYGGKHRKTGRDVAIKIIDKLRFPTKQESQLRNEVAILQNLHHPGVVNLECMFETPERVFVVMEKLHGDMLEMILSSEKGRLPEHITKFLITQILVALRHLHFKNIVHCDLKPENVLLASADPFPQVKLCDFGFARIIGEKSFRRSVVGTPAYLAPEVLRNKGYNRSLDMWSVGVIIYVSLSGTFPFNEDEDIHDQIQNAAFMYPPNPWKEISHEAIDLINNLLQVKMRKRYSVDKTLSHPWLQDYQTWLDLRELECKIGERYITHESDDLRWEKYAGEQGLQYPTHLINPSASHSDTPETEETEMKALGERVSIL
# [9] = biological target: T2, Serine/threonine-protein kinase D1 (Homo sapiens); conditions: at 1 µM
# [10] = biological target: T3, Serine/threonine-protein kinase D2 (Homo sapiens) (UniProt Q9BZL6); conditions: at 0.1 µM
# T3 sequence (whole entry): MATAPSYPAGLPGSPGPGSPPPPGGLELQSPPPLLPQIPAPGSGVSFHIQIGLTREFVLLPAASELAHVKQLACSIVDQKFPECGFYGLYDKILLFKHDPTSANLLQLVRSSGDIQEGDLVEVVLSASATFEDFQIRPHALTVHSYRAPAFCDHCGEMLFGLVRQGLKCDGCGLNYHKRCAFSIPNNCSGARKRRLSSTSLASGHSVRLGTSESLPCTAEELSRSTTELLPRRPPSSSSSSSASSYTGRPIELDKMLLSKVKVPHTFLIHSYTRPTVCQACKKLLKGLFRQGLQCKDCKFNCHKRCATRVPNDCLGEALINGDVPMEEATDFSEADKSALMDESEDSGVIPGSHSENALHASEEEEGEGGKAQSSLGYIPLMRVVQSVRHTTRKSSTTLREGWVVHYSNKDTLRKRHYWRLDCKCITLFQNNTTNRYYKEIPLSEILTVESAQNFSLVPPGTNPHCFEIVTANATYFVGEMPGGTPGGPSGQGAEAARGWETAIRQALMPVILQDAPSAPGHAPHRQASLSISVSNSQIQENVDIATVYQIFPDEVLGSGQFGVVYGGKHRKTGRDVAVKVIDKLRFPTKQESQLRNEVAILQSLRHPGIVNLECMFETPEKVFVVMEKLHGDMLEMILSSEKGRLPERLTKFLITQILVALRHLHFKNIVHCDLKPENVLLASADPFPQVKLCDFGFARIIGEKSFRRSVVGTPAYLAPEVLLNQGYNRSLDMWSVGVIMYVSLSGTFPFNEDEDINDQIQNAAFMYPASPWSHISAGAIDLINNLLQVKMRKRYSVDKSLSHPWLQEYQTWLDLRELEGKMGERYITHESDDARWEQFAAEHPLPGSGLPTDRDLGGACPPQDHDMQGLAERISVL
# [11] = biological target: T3, Serine/threonine-protein kinase D2 (Homo sapiens); conditions: at 1 µM
# [12] = biological target: T4, Serine/threonine-protein kinase D3 (Homo sapiens) (UniProt O94806); conditions: at 0.1 µM
# T4 sequence (whole entry): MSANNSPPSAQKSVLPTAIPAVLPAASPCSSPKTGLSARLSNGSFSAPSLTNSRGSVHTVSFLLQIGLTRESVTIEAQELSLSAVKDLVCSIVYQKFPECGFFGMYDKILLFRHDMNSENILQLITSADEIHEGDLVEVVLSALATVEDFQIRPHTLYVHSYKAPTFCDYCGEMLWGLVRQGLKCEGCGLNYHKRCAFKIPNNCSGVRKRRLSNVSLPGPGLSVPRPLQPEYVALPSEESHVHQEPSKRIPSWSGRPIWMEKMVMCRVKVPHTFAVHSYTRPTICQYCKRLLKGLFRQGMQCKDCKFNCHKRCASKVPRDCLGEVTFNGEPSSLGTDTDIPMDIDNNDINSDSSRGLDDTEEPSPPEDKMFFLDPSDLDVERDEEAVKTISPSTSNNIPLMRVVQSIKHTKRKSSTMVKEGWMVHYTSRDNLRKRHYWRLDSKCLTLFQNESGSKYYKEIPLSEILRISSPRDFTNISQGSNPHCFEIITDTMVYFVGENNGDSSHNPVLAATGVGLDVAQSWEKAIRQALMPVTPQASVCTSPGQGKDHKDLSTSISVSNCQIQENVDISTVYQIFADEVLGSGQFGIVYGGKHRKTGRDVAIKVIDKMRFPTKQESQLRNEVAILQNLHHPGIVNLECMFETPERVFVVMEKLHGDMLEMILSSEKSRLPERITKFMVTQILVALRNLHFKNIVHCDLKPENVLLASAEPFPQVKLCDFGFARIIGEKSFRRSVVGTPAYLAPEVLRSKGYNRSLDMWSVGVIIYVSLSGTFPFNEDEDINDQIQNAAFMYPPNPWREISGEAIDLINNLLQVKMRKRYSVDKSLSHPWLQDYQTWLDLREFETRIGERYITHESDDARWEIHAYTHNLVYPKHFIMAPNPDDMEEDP
# [13] = biological target: T4, Serine/threonine-protein kinase D3 (Homo sapiens); conditions: at 1 µM
# [14] = biological target: T5, cGMP-dependent protein kinase 1 (Homo sapiens) (UniProt Q13976); conditions: at 0.1 µM
# T5 sequence (whole entry): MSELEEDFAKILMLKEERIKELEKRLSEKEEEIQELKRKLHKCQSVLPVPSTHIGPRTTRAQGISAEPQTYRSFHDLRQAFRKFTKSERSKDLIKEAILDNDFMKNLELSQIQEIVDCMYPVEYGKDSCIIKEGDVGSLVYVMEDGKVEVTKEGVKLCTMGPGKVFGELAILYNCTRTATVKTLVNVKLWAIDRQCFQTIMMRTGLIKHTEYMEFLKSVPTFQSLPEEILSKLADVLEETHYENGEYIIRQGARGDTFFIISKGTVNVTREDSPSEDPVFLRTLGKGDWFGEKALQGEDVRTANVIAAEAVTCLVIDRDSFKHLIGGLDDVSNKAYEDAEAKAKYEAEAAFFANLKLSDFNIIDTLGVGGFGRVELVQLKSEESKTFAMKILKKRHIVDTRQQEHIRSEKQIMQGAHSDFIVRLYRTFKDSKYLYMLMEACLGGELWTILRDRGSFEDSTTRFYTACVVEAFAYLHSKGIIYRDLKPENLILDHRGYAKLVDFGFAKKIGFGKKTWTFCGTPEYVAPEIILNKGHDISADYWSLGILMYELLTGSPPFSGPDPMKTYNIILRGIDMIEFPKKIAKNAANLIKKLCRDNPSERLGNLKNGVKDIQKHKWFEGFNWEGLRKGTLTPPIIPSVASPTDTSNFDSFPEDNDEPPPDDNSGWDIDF
# [15] = biological target: T5, cGMP-dependent protein kinase 1 (Homo sapiens); conditions: at 1 µM
# [16] = biological target: T6, cGMP-dependent protein kinase 2 (Homo sapiens) (UniProt Q13237); conditions: at 0.1 µM
# T6 sequence (whole entry): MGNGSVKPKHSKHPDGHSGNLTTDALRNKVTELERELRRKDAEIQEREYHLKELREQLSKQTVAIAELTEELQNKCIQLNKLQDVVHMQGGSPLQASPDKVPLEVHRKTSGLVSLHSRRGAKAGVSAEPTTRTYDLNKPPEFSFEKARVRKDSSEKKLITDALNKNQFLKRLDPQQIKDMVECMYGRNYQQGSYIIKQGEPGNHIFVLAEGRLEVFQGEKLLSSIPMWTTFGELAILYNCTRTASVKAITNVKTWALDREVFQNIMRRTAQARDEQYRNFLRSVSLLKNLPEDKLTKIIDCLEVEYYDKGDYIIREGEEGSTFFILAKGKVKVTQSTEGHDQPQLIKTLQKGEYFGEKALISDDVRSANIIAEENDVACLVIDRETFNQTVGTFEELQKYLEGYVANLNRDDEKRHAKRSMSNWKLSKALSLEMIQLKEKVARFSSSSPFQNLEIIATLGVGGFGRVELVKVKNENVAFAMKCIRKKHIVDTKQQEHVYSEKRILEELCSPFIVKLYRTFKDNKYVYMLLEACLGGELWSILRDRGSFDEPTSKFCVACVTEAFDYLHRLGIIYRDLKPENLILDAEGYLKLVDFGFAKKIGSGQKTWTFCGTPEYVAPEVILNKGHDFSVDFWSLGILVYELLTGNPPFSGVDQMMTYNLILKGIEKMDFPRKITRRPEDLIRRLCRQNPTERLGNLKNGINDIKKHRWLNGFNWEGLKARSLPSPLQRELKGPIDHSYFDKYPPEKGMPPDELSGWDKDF
# [17] = biological target: T6, cGMP-dependent protein kinase 2 (Homo sapiens); conditions: at 1 µM
# [18] = biological target: T7, cAMP-dependent protein kinase catalytic subunit PRKX (Homo sapiens) (UniProt P51817); conditions: at 0.1 µM
# T7 sequence (whole entry): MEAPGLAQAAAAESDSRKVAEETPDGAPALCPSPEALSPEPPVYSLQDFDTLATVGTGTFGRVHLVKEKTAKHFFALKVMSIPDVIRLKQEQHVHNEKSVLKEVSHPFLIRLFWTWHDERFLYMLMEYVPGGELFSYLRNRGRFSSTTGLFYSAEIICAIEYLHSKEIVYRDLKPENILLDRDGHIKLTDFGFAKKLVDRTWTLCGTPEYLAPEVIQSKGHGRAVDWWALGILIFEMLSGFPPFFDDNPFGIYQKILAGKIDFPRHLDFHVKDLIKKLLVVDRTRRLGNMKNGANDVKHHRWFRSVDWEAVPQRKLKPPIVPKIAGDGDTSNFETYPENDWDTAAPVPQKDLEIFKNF
# [19] = biological target: T7, cAMP-dependent protein kinase catalytic subunit PRKX (Homo sapiens); conditions: at 1 µM
# [20] = biological target: Rho-associated protein kinase 1 (Homo sapiens) (UniProt Q13464); conditions: at 0.1 µM;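 note: values are mean percent inhibition of ROCK1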
# Sequence of Rho-associated protein kinase 1 (Homo sapiens) (Q13464 2-1354 limits assumed): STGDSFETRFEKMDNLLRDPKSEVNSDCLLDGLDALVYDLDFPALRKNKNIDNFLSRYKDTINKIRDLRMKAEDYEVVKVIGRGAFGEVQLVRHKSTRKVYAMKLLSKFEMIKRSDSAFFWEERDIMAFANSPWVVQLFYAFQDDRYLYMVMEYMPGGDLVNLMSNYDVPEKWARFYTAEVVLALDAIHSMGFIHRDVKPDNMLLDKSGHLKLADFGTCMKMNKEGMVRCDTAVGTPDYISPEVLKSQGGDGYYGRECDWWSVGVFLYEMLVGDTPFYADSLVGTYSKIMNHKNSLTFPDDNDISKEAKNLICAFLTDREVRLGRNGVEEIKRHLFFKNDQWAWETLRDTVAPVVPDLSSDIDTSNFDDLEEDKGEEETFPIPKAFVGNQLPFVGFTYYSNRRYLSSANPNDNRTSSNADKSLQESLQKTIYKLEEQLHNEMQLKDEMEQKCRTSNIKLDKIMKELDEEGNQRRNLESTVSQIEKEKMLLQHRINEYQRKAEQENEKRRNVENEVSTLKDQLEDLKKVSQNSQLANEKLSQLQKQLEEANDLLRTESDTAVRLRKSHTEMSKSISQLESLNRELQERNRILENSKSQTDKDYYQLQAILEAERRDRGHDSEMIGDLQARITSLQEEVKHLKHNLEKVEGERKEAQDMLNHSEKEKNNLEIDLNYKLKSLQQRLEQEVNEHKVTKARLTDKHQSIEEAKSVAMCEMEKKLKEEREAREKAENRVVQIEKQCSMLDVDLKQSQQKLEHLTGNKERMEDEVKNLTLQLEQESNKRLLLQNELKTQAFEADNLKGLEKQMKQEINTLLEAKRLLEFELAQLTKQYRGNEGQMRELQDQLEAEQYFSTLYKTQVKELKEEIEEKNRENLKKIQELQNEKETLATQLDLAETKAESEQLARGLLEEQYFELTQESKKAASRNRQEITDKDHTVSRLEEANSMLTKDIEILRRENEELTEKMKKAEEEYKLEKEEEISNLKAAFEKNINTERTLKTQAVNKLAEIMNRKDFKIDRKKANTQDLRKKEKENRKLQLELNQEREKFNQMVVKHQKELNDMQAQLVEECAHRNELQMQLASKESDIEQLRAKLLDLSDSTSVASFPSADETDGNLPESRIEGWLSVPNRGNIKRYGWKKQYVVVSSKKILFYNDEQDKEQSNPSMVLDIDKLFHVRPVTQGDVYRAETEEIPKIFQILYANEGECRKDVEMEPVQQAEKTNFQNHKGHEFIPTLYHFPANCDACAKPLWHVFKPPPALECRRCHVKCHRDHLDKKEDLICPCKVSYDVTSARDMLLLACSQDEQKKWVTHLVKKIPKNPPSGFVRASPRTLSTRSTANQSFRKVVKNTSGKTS
# Sequence of Protein kinase C beta type (Homo sapiens) (P05771 2-671 limits assumed): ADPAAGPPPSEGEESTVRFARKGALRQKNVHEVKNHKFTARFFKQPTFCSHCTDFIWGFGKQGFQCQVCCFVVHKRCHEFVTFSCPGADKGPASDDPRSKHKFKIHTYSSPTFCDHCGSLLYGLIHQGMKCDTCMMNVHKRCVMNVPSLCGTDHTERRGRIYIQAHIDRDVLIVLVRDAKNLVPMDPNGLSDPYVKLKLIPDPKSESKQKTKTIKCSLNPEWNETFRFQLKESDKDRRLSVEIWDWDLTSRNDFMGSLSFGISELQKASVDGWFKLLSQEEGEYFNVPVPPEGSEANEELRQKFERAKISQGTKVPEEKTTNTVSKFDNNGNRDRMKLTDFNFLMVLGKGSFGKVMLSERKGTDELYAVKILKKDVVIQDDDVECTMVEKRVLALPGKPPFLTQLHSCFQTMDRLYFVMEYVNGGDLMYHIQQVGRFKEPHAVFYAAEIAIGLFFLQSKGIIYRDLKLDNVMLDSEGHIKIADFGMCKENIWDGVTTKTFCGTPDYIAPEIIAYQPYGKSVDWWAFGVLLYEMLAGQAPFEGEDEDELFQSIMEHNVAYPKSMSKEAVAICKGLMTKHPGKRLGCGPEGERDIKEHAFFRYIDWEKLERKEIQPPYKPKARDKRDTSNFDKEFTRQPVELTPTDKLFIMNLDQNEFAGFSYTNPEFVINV
# Sequence of Protein kinase C theta type (Homo sapiens) (Q04759 whole entry, looked up): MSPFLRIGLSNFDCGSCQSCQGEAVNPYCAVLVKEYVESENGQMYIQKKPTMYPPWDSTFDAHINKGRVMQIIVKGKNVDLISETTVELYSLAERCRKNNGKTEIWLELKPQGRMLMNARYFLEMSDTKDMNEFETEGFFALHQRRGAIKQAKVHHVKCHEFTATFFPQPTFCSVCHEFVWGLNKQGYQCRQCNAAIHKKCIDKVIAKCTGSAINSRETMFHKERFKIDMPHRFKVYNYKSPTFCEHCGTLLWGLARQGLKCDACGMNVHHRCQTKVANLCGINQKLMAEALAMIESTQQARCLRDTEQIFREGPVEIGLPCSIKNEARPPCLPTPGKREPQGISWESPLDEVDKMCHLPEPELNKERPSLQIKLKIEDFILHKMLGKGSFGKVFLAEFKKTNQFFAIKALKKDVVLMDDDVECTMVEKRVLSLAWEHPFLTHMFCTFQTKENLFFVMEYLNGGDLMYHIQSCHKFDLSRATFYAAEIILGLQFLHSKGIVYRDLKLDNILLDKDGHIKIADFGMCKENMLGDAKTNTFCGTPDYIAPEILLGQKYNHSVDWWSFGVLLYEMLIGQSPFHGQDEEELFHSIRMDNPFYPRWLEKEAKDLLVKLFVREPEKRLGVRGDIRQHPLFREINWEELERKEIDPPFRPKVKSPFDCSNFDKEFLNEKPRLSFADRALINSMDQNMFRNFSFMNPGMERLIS
Structure (SMILES),inhibition [1] [%],inhibition [2] [%],inhibition [3] [%],inhibition [4] [%],inhibition [5] [%],inhibition [6] [%],inhibition [7] [%],inhibition [8] [%],inhibition [9] [%],inhibition [10] [%],inhibition [11] [%],inhibition [12] [%],inhibition [13] [%],inhibition [14] [%],inhibition [15] [%],inhibition [16] [%],inhibition [17] [%],inhibition [18] [%],inhibition [19] [%],inhibition [20] [%]
O=C1NC(=O)C(c2cccc(Cl)c2)=C1Nc1ccc(O)c(Cl)c1,0.01,-1.41,0.5,0,4.79,0.56,8.45,0.15,1.38,0.62,3.16,0.75,1.47,0.66,2.21,1.23,5.33,-0.43,-1.53,0.21
CC(C)=Cc1cccc2c1/C(=N/Nc1ccc(S(N)(=O)=O)cc1)C(=O)N2,1.25,0.62,0.09,1.24,6.89,0.32,1.68,2.84,13.5,-0.05,12.2,1.39,8.68,1.14,4.69,1.13,7.29,1.11,1.36,1.3
NS(=O)(=O)c1ccc(N/N=C2\C(=O)Nc3ccc(C(=O)NCCc4c[nH]cn4)cc32)cc1,5.55,2.26,2.34,2.03,3.63,1.05,2.48,6.28,34.4,5.45,32.9,7.41,38.6,23.6,70.1,9.57,50.8,2.93,12.2,1.37
CS(=O)(=O)CCNCc1ccc(-c2ccc3ncnc(Nc4ccc(OCc5ccccc5)c(Cl)c4)c3c2)o1,0.93,0.76,1.11,0.62,0.16,-0.28,0.08,-0.53,0.36,-0.95,-0.61,-0.81,-0.48,1.06,2,0.55,1.26,0.78,0.52,1.32
